PD-1 reverse act – activators reversing PD-1 mediated T-cell inhibition | AID 2316 | primary human CD4 T cells, PD-L1 beads, CellTiter-Glo 96 h | 29,000 tested, under 10 active | activation, % (test concentration not listed); call rule not given here;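 further: 0% = median vehicle wells and 100% = positive control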
ROS inducer – raises reactive oxygen species in U2OS cancer cells | 2% of 46,000 active | AID 624156 | U2OS ROS induction, H2DCF-DA fluorescence | ROS induction (% of piperlongumine), % at 10 µM; in the data active means ROS induction above about 79%, passing the limit was not always enough; inconclusive means no clear call, values can overlap the other calls;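 further: 0% = DMSO vehicle median and 100% = reference compound median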
YB-1 expression – YB-1 expression inhibition; 0.37% of 30,000 active; U2OS, qRT-PCR YB-1 vs CDIP delta delta Cp, 16 h; stronger effect = higher value; zero = DMSO, each unit about twofold; delta delta Cp (YB-1 minus CDIP) (concentration not given with the values);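 active means delta delta Cp rounded down to an integer at or above 3, about 3 SD of DMSO wells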;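 further: higher means less YB-1 transcript or more CDIP transcript relative to DMSO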
MITF inh – blocks MITF activity | TRPM1 promoter luciferase, luminescence, 24 h | inhibition, % (concentration not given with the values) | 0.28% of 37,000 active; in the data active means inhibition above about 85%; inconclusive means no clear call, values can overlap the other calls; inactive means below about 68%;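 further: human melanocyte line stably carrying TRPM1 promoter luciferase reporter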
NOMO-1 viab – STK33 inhibitor candidate reducing NOMO-1 cell viability; inhibition, % (concentration not given with the values); 7.5% of 37,000 active; NOMO-1 AML viability, CellTiter-Glo luminescence, 72 h; in the data active means inhibition above about 80%; inconclusive means no clear call, values can overlap the other calls
* marks the source's active call; other numbers are inactive results; ? = inconclusive; · = not tested or not shown. The full list was thinned out, with hits kept by preference.

SMILES	PD-1 reverse act	ROS inducer	YB-1 expression	MITF inh	NOMO-1 viab
O=[N+]([O-])c1ccc(S(=O)(=O)CC(CN2CCOCC2)N2CCOCC2)cc1 (configuration not stated)	-10	-15	·	-5	102*
Cc1cccc(N(CC(=O)NC2CCCCCC2)S(C)(=O)=O)c1C	0	-12	·	0	-2
CS(=O)(=O)N(CC(=O)Nc1ccccc1-c1ccccc1)c1ccccc1Cl	1	-8	·	-22	-1
CC(=O)OC1/C=C(/C(=O)O)CC/C=C(/C)C(=O)/C=C\C1(C)C (configuration not stated)	-8	90*	0.044	-11	120*
COc1ccc(C2C3=C(CC(C)(C)CC3=O)Nc3[nH]c(=O)[nH]c(=O)c32)cc1 (configuration not stated)	·	8	·	·	·
C=CC(C)(C)c1c2c(c(O)c3c(=O)c4ccc(O)c(O)c4oc13)C=CC(C)(C)O2	·	-13	-0.12	?	107*
Cc1ccc(NC(=O)CSc2nnc(C)n2-c2ccc(Cl)cc2)c(Br)c1	·	·	·	7	34
Cc1ccc(S(=O)(=O)N(C)C[C@H]2Oc3c(NC(=O)c4ccc(-c5nccs5)cc4)cccc3C(=O)N([C@@H](C)CO)C[C@H]2C)cc1	-1	14	0.34	13	6
C[C@@H]1CN([C@H](C)CO)C(=O)c2cccc(N(C)C)c2O[C@@H]1CN(C)Cc1ccc(C(=O)Nc2ccccc2N)cc1	0	-9	-0.11	5	127*
CCc1cc(C)cc(OCCn2cc(C=C3C(=O)NC(=O)NC3=O)c3ccccc32)c1	-23	26	-0.11	47	122*
CCc1ccc(Nc2nc3ccccc3nc2NS(=O)(=O)c2ccc(C)cc2)cc1	0	-21	0.05	-9	26
COc1ccc(CN(C)C[C@@H]2Oc3c(NC(=O)Nc4ccc(C(F)(F)F)cc4)cccc3C(=O)N([C@H](C)CO)C[C@@H]2C)cc1	-4	15	-0.059	-1	90*
C[C@@H]1CN([C@@H](C)CO)C(=O)c2cccc(NS(=O)(=O)c3ccccc3)c2O[C@@H]1CN(C)Cc1ccc(C(=O)Nc2ccccc2N)cc1	0	36	-0.72	22	129*
C/C=C1\[C@H](O[C@@H]2O[C@H](CO)[C@@H](O)[C@H](O)[C@H]2O)OC=C(C(=O)OC)[C@H]1CC(=O)OC[C@H]1O[C@@H](OCCc2ccc(O)cc2)[C@H](O)[C@@H](O)[C@@H]1OC(=O)C[C@@H]1C(C(=O)OC)=CO[C@@H](O[C@@H]2O[C@H](CO)[C@@H](O)[C@H](O)[C@H]2O)/C1=C\C	3	-4	0.76	6	16
O=C(CCn1cccc1)NCC1COc2ccccc2O1 (configuration not stated)	·	3	·	·	·
C[C@H](CO)N1C[C@H](C)[C@H](CN(C)S(=O)(=O)c2ccc(F)cc2)Oc2ncc(C#Cc3ccc(F)cc3)cc2C1=O	·	?	-0.41	·	·
O=C(NCc1ccccc1)c1cnn2c(C(F)(F)F)cc(-c3ccco3)nc12	·	63	·	·	·
C[C@H]1CN([C@@H](C)CO)C(=O)c2cccc(NC(=O)c3nc4ccccc4s3)c2O[C@H]1CN(C)Cc1ccccc1	0	11	0.21	-6	40
Cc1ccc(S(=O)(=O)N(C)C[C@@H]2Oc3ccc(NC(=O)Nc4ccc5c(c4)OCO5)cc3CC(=O)N([C@H](C)CO)C[C@@H]2C)cc1	0	33	0.22	36	102*
C[C@H](CO)N1C[C@H](C)[C@H](CN(C)Cc2ccc(C(=O)O)cc2)Oc2ccc(NC(=O)Nc3ccc(C(F)(F)F)cc3)cc2C1=O	1	-5	0.059	-4	-15
C[C@@H]1CCCCO[C@@H](CN(C)C(=O)Nc2ccccc2)[C@@H](C)CN([C@H](C)CO)C(=O)c2cc(NC(=O)c3ccncc3)ccc2O1	-1	13	0.27	2	-17
C[C@@H]1CN([C@@H](C)CO)C(=O)Cc2cc(NC(=O)C3CC3)ccc2O[C@@H]1CN(C)Cc1ccc(Oc2ccccc2)cc1	·	12	-0.052	8	32
Cc1noc(C)c1NC(=O)N(C)C[C@@H]1Oc2c(NC(=O)CCCCCC(=O)Nc3ccccc3N)cccc2C(=O)N([C@@H](C)CO)C[C@H]1C	2	-14	-0.029	-18	8
O=C(NO)c1cccc(C(=O)N/N=C/c2cc(O)ccc2O)c1	·	107*	-1.1	·	·
C[C@@H]1CN([C@@H](C)CO)C(=O)c2cccc(NC(=O)Nc3ccccc3)c2O[C@@H]1CN(C)Cc1ccc(Oc2ccccc2)cc1	·	87*	0.26	-9	62
C[C@@H]1CN([C@@H](C)CO)C(=O)c2cccc(NC(=O)Nc3ccc4c(c3)OCO4)c2O[C@H]1CN(C)Cc1ccc(Oc2ccccc2)cc1	0	41	-0.88	24	95*
COc1ccc(CCn2c(=S)[nH]c3c(sc4ccccc43)c2=O)cc1OC	·	15	·	·	·

Assay outcomes deposited in PubChem by Broad Institute.
